Source: PubChem BioAssay (National Center for Advancing Translational Sciences (NCATS))
This is a sample that favours compounds with a hit; in the whole collection about 7.3% have one here.
FLuc inh = blocks purified firefly luciferase enzyme activity. 76,000 tested, 2.5% active. Potency, µM (highest dose often 115 µM), actives largely listed as inhibitors. purified P. pyralis luciferase, luminescence, biochemical. AID 1347043; note: nearly all actives have a fitted effect of over 65% in size
Target sequence (P08659 whole entry, looked up): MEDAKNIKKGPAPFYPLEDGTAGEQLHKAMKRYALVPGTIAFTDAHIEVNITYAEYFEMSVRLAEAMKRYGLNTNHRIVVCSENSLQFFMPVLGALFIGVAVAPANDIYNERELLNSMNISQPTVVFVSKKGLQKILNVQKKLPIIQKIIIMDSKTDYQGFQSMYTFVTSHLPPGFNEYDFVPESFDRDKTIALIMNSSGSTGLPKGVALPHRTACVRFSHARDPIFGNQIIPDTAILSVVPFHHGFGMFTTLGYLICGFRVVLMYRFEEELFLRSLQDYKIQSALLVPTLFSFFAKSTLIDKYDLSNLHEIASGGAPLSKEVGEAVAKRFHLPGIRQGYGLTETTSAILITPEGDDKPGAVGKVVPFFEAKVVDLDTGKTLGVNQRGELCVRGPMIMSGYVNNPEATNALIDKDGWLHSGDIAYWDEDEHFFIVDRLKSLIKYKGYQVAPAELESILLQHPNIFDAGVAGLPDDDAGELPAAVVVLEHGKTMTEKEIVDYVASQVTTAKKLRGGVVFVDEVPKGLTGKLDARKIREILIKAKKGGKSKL
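Luminescence read by CCD imaging after purified firefly luciferase (10nM final) was added to substrate buffer holding 10uM D-luciferin and 10uM ATP, pH 7.5, pre-dosed with compound.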
IP6K1 inh = blocks human inositol hexakisphosphate kinase 1; IP6K1 kinase, ADP-Glo luminescence, 2 h; hits give low values; activity change, % (series mostly up to about 58 µM); Q92551; 140,000 tested, 0.81% active; in the data active = activity change below about -25%
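ADP-Glo luminescence measures ADP made by human IP6K1 during a 2 h RT reaction with ATP/IP6 (mix at 1.3 mM/130 uM); top library doses 57.5 and 19.1 uM final.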
SNCA expr inh = SNCA gene expression inhibition; HEK-293 SNCA-luciferase knock-in, luminescence, 24 h; AID 1671194; 140,000 tested, 0.17% active; Potency, µM (series often up to 57.2 µM), usual class: inhibitors; note: nearly all actives have a fitted effect of over 45% in size
NIH3T3 tox = cytotoxic compounds in NIH 3T3 cells; NIH 3T3 viability, CellTiter-Glo ATP luminescence, 48-72 h; AID 1345082; Potency, µM (series often up to 96.7 µM), hits mostly inhibitors; 94,000 tested, 4.3% active; note: nearly all actives have a fitted effect of over 55% in size
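ATP-dependent luminescence (CellTiter-Glo) served as the viability signal for NIH 3T3 cells treated with compound for 48 or 72 hr at 37 °C.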
HEK293 viab = cell viability loss counter-screen; 150,000 tested, 0.12% active; HEK-293-SNCA-luc viability, GF-AFC fluorescence, 24 h; AID 1671193; Potency, µM (doses to about 57.1 µM), hits mostly cytotoxic; note: nearly all actives have a fitted effect of over 30% in size
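HEK-293-SNCA-luc cells (1500/well) plated 24 h, then exposed 24 h to a dilution series; GF-AFC added 30 min at 37C, fluorescence 405/540 nm; normalised to medium-only and DMSO wells, Hill fit.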
HEK cytotox = cytotoxic compounds in HEK 293 cells; HEK 293 viability, ATP luminescence (CellTiter-Glo), 48-72 h; Potency, µM (doses to about 115 µM), hits mostly inhibitors; 94,000 tested, 6.6% active; AID 1345083; note: nearly all actives have a fitted effect of over 60% in size
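Viability of HEK 293 cells, plated at 250 cells/well, was judged by cellular ATP after compound treatment for 48 or 72 hr. Luminescence was imaged 10 min after CellTiter-Glo addition at room temperature.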
Numbers stand for hits; - = inactive; ? = inconclusive; . = no result shown; [ ] = remark or other dose. Unless noted, calls come from the whole dose curve; as a rule, active = well fitted curve in the direction sought with a large enough effect; inconclusive = small, poorly fitted or top-dose-only effect, or another doubt; inactive = no such curve, though single readings can be large; an effect the other way counts as inactive or inconclusive.

SMILES	FLuc inh	IP6K1 inh	SNCA expr inh	NIH3T3 tox	HEK293 viab	HEK cytotox
Cc1ccc(C(=O)NC2CCN(c3cc(-c4cccs4)[nH]n3)CC2)c(C)c1	-	-	-	31.6µM	-	?
Cc1cc(C)cc(-c2ccc(CN3CCCC3C(=O)N3CCC(Cc4ccccc4)CC3)cc2)c1 (centres undefined)	.	-	-	11.2µM	-	20µM
CCC(=O)N1CCc2c(C(=O)Nc3cc(OC)cc(OC)c3)cccc21	-	-	-	-	-	-
Cc1ccc(Nc2ccnc(N3CCCN(C(=O)NC4CCCC4)C3)n2)cc1	.	-	-	25µM	-[12.5 µM]	16µM
O=C(C[C@@H]1CCNC[C@@H]1Cc1cc(CSc2ccccc2)on1)NC1CC1	-	-	-	-	-	-
CCC1Oc2ccc(NC(=O)Cc3ccc(F)cc3)cc2CN(Cc2ccccc2F)C1=O (centres undefined)	-	-	-	?	-	44.7µM
COc1cccc(-c2ccccc2NC(=O)C2CCN(Cc3cc(OC)ccc3O)CC2)c1	-	-	-	?	-	18µM
CCOC(=O)c1ccccc1NC(=O)CN1C(=O)NC(c2ccc(Cl)cc2)C2=C1COC2=O (centres undefined)	-	-	-	40µM	-	?
O=C(CCc1c[nH]c2ccccc12)N1CCC(c2noc(C3CC3)n2)C1 (centres undefined)	-	-	-	?	-	-
O=C(NCc1cccc(C(F)(F)F)c1)c1ccc2nnc(-c3cc(C(F)(F)F)cc(C(F)(F)F)c3)n2c1	.	-	?	20µM	?	14µM
COCCN1Cc2nc(-c3ccc(OC)c(F)c3)ccc2OCC1=O	-	-	-	?	-	-
Cc1cc(CN2CCn3c(nn(-c4ccc(C(F)(F)F)cc4)c3=O)C2)no1	.	-	-	?	-	89µM
CS(=O)(=O)N1CCC(C2CCN(C(=O)c3ccc4[nH]ccc4c3)C2)CC1 (centres undefined)	-	-	-	-	-[12.5 µM]	-
CCSc1ncc(Cl)c(C(=O)Nc2ccc(S(=O)(=O)N(C)c3ccccc3)cc2)n1	.	-	?	.	-	.
Fc1ccccc1Nc1ccnc(N2CC3CCC(C2)N3CC(F)(F)F)n1	.	-	?	?	-	?
CCc1noc(-c2ccn3c(CNC(=O)c4ccoc4)nnc3c2)n1	-	-	-	-	-	-
O=C(c1ccco1)N1CCC(n2cc(-c3nc(-c4ccccc4)no3)nn2)C1 (centres undefined)	35.5µM	-	-	?	-	?
c1ccc(Nc2ncc(-c3ccccc3)c3c2OCC3)cc1	?	-	-	?	-	?
O=C(Nc1ccccc1)N1CC(Oc2cccc(-c3nc(-c4ccccc4)no3)c2)C1	?	-	-	?	-	?
COC1CCOC2(CCN(C(=O)NCCc3ccccc3)CC2)C1 (centres undefined)	28.2µM	-	-	-	-[12.5 µM]	-
COc1ccc(C(=O)N2CCCN(c3cc(-c4ccccc4)[nH]n3)CC2)cc1F	-	-	?	-	-	?
COCC(=O)N[C@H]1C[C@@H](Cc2cc(CN(C)c3ccccc3)on2)C1(C)C	-	-	-	?	-	44.7µM
O=C(c1ccccc1F)N1CCC2(CC1)NC(=O)N(Cc1ccc(F)cc1)C2=O	-	-	-	-	-	?
Cc1ccccc1-c1nc(Cn2ccnc2C(C)C)c(C)o1	-	-	-	?	-	28.2µM
COc1ccc(NC(=O)[C@@H]2C[C@@H](c3ccc(F)cc3)N(Cc3ccccc3)C2)cc1OC	-	-	-	?	-	-
SMILES	FLuc inh	IP6K1 inh	SNCA expr inh	NIH3T3 tox	HEK293 viab	HEK cytotox
Cc1ccc(C)c(NC(=O)N2C[C@@H](F)C[C@H]2C(=O)N2CCCCC2)c1	-	-	-	?	-	-
O=C1NCCCCCCN(Cc2cccc(F)c2)[C@H]2C[C@H](C(=O)N3CCc4ccccc4C3)C[C@@H]12	-	-	?	40µM	-	25µM
O=C(C[C@@H]1CCNC[C@@H]1Cc1cc(CN2CCCCC2)on1)NCc1cccs1	-	-	-	-	-	-
O=C(NCC(F)(F)F)c1ccc2oc(-c3ccncc3Cl)nc2c1	.	-	-	-	-[12.5 µM]	?
COc1ccc(CN2C(=O)COC[C@@H]2[C@H](O)c2ccc(NC(=O)Cc3ccccc3)cc2)cc1	-	-	-	?	-	?
CN(C)C(=O)c1cc(-c2cc(Cl)cc(Cl)c2)c2nncn2n1	.	-	-	-	-	-
O=C(c1ccc(Oc2ccccc2)cc1)N1CCNc2cnc(Nc3cccnc3)nc2C1	?	-	-	?	-	?
CC1=C[C@@H](CNc2ccccn2)[C@H](C(C)C)C[C@H]1Cc1nnc(-c2cncn2C)o1	-	-	?	?	-	63µM
C#CCNC(=O)c1cc(-c2ccc(OC)cc2)nc2c1cnn2C	.	-	.	50µM	.	?
CC1(COCC2CC2)COc2ccc(C(=O)Nc3cccnc3)cc2N1 (centres undefined)	?	-	-	-	-	?
O=C(Nc1ccc(F)c(Cl)c1)C1CCc2sc(C(=O)N3CCOCC3)cc2C1 (centres undefined)	-	-	-	?	-	28µM
Cc1nn(-c2ccccn2)c(C)c1[C@@H]1C=C[C@@H](NC(=O)NC(C)C)C1	?	-	-	?	-	-
O[C@@H]1CC(CNCc2cccc(Cl)c2)(COc2ccccc2)C[C@@H]1O (some centres undefined)	-	-	?	?	-	100µM
Cc1cc(=O)n(CC(=O)Nc2ccc(Cl)cc2)c(N2CCc3ccccc3C2)n1	-	-	?	?	-	?
CCC1Oc2ccc(NC(=O)c3ccccc3)cc2CN(Cc2cc(F)cc(F)c2)C1=O (centres undefined)	-	-	-	?	-	14.1µM
COc1ccc(NC(=O)c2ccc(Cn3ccn4nc5c(c4c3=O)CCCC5)cc2)cc1OC	-	-	-	?	-	?
COc1ccc2nc(C[C@@H]3C[C@@H](C(C)C)[C@H](CNCc4ccccc4OC)C=C3C)[nH]c2c1	-	-	?	28.2µM	?	20µM
CSc1ccccc1-c1ccc(N2CCN(C)CC2)nn1	15.8µM	-	?	-	-	-
CCc1ccc(C(=O)N2CCN(C3CCN(CCc4ccccc4)C3=O)CC2)cc1 (centres undefined)	?	-	-	-	-	-
COc1ccc(C(=O)NC2CCN(c3cc(-c4ccc(Cl)cc4)[nH]n3)C2)c(C)c1 (centres undefined)	-	-	-	?	-	?
Cc1ccc(C(=O)N2CCCCCCN(C)C(=O)[C@@H]3CCC[C@@H]32)s1	-	-	-	-	-	?
